What is called AC50 is the concentration at which the activity in the assay is half-maximal.

“And” between values parts separate entries of the source, which are not always exact repeats. Identical values can stand only once. Screen size: about 16,000 compounds; about 4,000 (25%) were called active. Not shown: some 26% with an inconclusive outcome. The call rests on the fitted dose curve; in most records, active means well fitted curve in the direction sought with a large enough effect; inconclusive means small, poorly fitted or top-dose-only effect, or effect the other way; inactive means no such curve, though single readings can be large or run the other way. These entries were drawn from the full list. More than one record can exist for a structure, and the calls need not agree.
On the % scale 0 is the no-effect control and ±100 the full control effect.

Chain of Cytochrome P450 2C9 (Homo sapiens) (P11712 whole entry, looked up): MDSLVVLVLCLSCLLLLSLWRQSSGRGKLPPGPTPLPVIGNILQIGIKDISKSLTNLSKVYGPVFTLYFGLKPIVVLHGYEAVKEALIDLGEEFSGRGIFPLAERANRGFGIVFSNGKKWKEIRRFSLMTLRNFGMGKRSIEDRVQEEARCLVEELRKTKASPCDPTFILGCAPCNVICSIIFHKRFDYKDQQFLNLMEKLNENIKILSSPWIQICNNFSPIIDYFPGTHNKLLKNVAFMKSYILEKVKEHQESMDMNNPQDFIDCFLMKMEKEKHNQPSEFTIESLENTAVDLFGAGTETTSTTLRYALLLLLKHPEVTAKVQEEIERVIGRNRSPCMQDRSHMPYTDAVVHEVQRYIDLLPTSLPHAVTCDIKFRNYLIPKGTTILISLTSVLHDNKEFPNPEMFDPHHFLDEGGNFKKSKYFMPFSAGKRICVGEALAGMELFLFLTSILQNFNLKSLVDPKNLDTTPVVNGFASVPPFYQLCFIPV

This assay concerns the target Cytochrome P450 2C9 (Homo sapiens) (UniProt P11712). The assay can be described thus: Cytochrome panel assay with activity outcomes. The following applies: recombinant CYP, pro-luciferin dealkylation, luminescence, p450-cyp2c9; series mostly up to 57.1 µM.
On to `CCC(=O)NC(=S)N1CCN(c2ccc([N+](=O)[O-])cc2Cl)CC1`, for which the AC50 result is “inactive”.
Take `O=C(NC(=S)Nc1cccc(Cl)c1N1CCCCC1)c1ccco1`: the half-maximal activity concentration (AC50) is 5.01 µM (active).
On the same count and under the same terms, then `C[C@@]1(C(NC(=O)c2ccc(-c3ccccc3)cc2)c2ccc(Cl)cc2)C[C@H]1C1CCCCC1` (stereo partly drawn), with “inactive”; and `O=C(CCNS(=O)(=O)c1cccs1)N1CCc2ccccc2C1`, with “inactive”; and `CC(C)NC[C@@H](O)COc1ccc(CCOCC2CC2)cc1`, with “inactive and 631 nM (active)”.
Still for that read-out and setting: then `C[C@@H]1C(=O)N(C)C(=O)c2nc[nH]c21`, with “inactive”.
Regarding `Cc1cnc(CNc2nc(-c3cccnc3)nc3ccccc23)cn1`, the activity, negative = inhibition was 16.9% [at 2.29 µM] (inactive).
Consider `CS(=O)(=O)N(CC(=O)Nc1c(F)cccc1F)c1ccc(C23CC4CC(CC(C4)C2)C3)cc1`, for which the AC50 is 3.98 µM (active).
On the same count and under the same terms, then `COc1ccc(/C(O)=C2\C(=O)C(=O)N(c3cc(C)on3)C2c2ccc(OC)c(OC)c2)cc1OC` (stereo not drawn), with “inactive”.
The same measure, in the same setting: then `COc1ccc(C(C)(C)C)cc1NC(=O)c1cncc(Br)c1`, with 20 µM (active).
Same read-out and setting: next, `O=C(O)[C@H]1CN(CCCP(=O)(O)O)CCN1`: “inactive”.
In the case of `N#C/C(=N\O)c1nc(-c2ccccc2)cs1`, the AC50 is 22.4 µM (active).
Regarding `O=C(O)CCCc1ccc2ccccc2c1`, the activity, negative = inhibition is -4.57% [at 11.4 µM] (inactive).
`O=S(=O)(c1ccc(Cl)cc1)c1cnc(-c2cccnc2)nc1-c1ccccc1`: the AC50 result was “inactive”.
As for `CN1CCN(c2ncc3nc(-c4ccccc4)c(=O)n(Cc4ccc(F)cc4)c3n2)CC1`, the AC50 entry is “inactive”.
The same measure, in the same setting: next, `Cc1ccc(NC(=O)c2ccc(NCC3CCCO3)c([N+](=O)[O-])c2)cc1Cl` (stereo not drawn): 1.12 µM (active); `C(=N\N1CCN(C2c3ccccc3-c3ccccc32)CC1)/c1cccnc1`: 0.2 µM (active).
Consider `S=c1nc[nH]c2c1ncn2Cc1ccco1`, for which the activity, negative = inhibition was 1.4% [at 11.4 µM] (inactive).
With `O=C(COc1ccc(Cl)cc1)N1CCN(Cc2ccc3c(c2)OCO3)CC1`, the AC50 entry was “inactive”.
Regarding `COc1ccc2cc(CCC(C)=O)ccc2c1`, the AC50 result was “inactive”.
On the same count and under the same terms, then `COc1ccc2c(c1OC)C(=O)O[C@@H]2[C@H]1c2c(cc3c(c2OC)OCO3)CCN1C`, with 0.126 µM (active).
As for `FC(F)(F)c1ccccc1-c1ccc2ncnc(N3CCOCC3)c2c1`, the activity, negative = inhibition was -28.6% [at 2.29 µM] (inactive).
Consider `Cc1noc(C)c1-c1ccc2ncnc(Nc3ccc(F)cc3)c2c1`, for which the activity, negative = inhibition was -13.2% [at 2.29 µM] (inactive).
As for `CC(=O)OC[C@@H]1O[C@H](C/C=N\O[C@@H](C)c2cn([C@H](CO)Cc3ccccc3)nn2)C=C[C@@H]1OC(C)=O`, the activity, negative = inhibition is 8% [at 11.4 µM] (inactive) and -8.02% [at 11.4 µM] (inactive).
On to `c1ccc(CNc2nc(-c3ccoc3)nc3ccccc23)cc1`, for which the activity, negative = inhibition is -16.4% [at 2.29 µM] (inactive).
As to `Cc1ccc(SCc2[nH]nc3c2C(C(C)C)C(C#N)=C(N)O3)cc1` (stereo not drawn), the AC50 was 7.08 µM (active).
Same read-out and setting: then `O=C(N/N=C/c1ccccn1)c1ccco1`, with “inactive”; and `Cc1cc(C)c(C#N)c(Oc2ccc(F)cc2)n1`, with “inactive”.
Take `O=C(Cn1ccc2ccccc2c1=O)N1CCN(c2cccc(Cl)c2)CC1`: the AC50 entry is “inactive”.
The same measure, in the same setting: next, `COCC(=O)N1CCC2(CC1)CN(Cc1ccccc1OC)C2`: “inactive”; `COc1ccccc1N1CCN(CCCCN2C(=O)c3ccccc3C2=O)CC1`: “inactive”; `N#Cc1ccc(CN2CC[C@@]3(CCCN(C(=O)c4cc(C(F)(F)F)cc(C(F)(F)F)c4)C3)C2)cc1`: “inactive”.
Regarding `Cc1cc(C(=O)CSc2nnc(N)s2)c(C)n1CCc1ccc(F)cc1`, the concentration at half-maximal activity (AC50) is 1.12 µM (active).
On to `CCOCCCn1cnc2c(c1=O)c1nc3ccccc3nc1n2-c1ccccc1`, for which the AC50 is 15.8 µM (active).
With `CCCN(C(=S)Nc1ccccc1)C1CCS(=O)(=O)C1` (stereo not drawn), the AC50 entry was “inactive”.
Still for that read-out and setting: next, `O=C(Nc1cccn(Cc2c(Cl)cccc2Cl)c1=O)c1ccc(Cl)cc1Cl`: 3.55 µM (active); `O=C(N/N=C/c1ccco1)/C(=C/c1cccc([N+](=O)[O-])c1)NC(=O)c1ccccc1`: “inactive”; `COc1ccc(C(=O)NNC(=S)NC(=O)c2ccco2)cc1`: 7.08 µM (active).
Same read-out and setting: next, `Cn1c(=O)c(-c2cc(F)cc(F)c2)nc2cnc(N3CCOCC3)nc21`: “inactive”; `Cc1ncsc1C(=O)N1N=C2/C(=C/c3ccccc3)CCCC2C1c1ccccc1` (stereo not drawn): 2.82 µM (active).
On the same count and under the same terms, then `COc1cc(N)c(Cl)cc1C(=O)OCCCN1CCCCC1`, with “inactive”.
Regarding `CO/N=C(\C)CCN1CCCc2nc(C)c(C)cc21`, the activity, negative = inhibition is -0.836% [at 11.4 µM] (inactive).
The same measure, in the same setting: next, `CN(C)Cc1ccccc1-c1nccc(NCc2cccs2)n1`: 13.4% [at 2.29 µM] (inactive).
In the case of `Cc1sc(NC(=O)c2ccco2)c(C(c2cccnc2)N2CCCC2)c1C` (stereo not drawn), the AC50 is 2.51 µM (active).
On the same count and under the same terms, next, `O=C(Cn1cc(C(F)(F)F)ccc1=O)N1CCN(S(=O)(=O)c2ccccc2)CC1`: “inactive”; `O=C(c1ccccc1-c1nc(-c2ccccc2)no1)N1CCOCC1`: 14.1 µM (active); `CCNc1ncc2nc(-c3ccccc3)c(=O)n(CCC#N)c2n1`: “inactive”.
On to `COC1(OC)N=C(NC(=O)Nc2ccccc2)C2(C#N)C(c3ccccc3)C12C#N` (stereo not drawn), for which the half-maximal activity concentration (AC50) is 12.6 µM (active).
The same measure, in the same setting: next, `C[C@@H](C(=O)Nc1ccc2ccccc2c1)[C@@H]1C[C@@]1(C)[C@@H](NC(=O)OCc1ccccc1)c1ccccc1`: “inactive”.
Regarding `O=C(Nc1cccc(C(F)(F)F)c1)N(Cc1ccc(Cl)cc1)CC(O)C(F)(F)F` (stereo not drawn), the concentration at half-maximal activity (AC50) was 8.91 µM (active).
Take `COc1ccc(Oc2ncc3nc(CCc4ccccc4)c(=O)n(C)c3n2)cc1`: the AC50 is 10 µM (active).
With `NCCSc1nc(-c2ccccc2)c(-c2ccccc2)o1`, the activity, negative = inhibition is -11.6% [at 11.4 µM] (inactive).
Take `O=C(COC(=O)c1ccccc1Nc1cccc(C(F)(F)F)c1)NCc1ccco1`: the AC50 is 3.16 µM (active).
